Only some compounds are listed: those with a hit (about 11% of all), similar ones and a draw of the others.
Pf growth 96h: inhibits malaria parasite growth, 96 h | Potency, µM (highest dose often 28.7 µM), for the others: at the highest dose activity change, negative = inhibition, actives largely listed as inhibitors | P. falciparum luciferase reporter growth, 96 h | hit rate 6.9% among 320,000 | AID 504834
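Two-generation exposure (96 h) targets delayed-death phenotype. Reporter parasites carrying integrated firefly luciferase, in red cells at 2% hematocrit and 0.05% parasitemia final, kept at 37 C, 5% CO2; luminescence loss indicates inhibition.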
AMA1-RON2 inh: disrupts binding of P. falciparum AMA1 to RON2 | Potency, µM (highest dose often 58.2 µM), for inactives: top-dose activity change, negative = inhibition, hits mostly inhibitors | AlphaScreen AMA1-biotinylated RON2 peptide binding | hit rate 0.2% among 360,000 | AID 720542;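 further: 0% = vehicle wells and -100% = peptide control; nearly all actives have a fitted effect of over 45% in size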
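AMA1 (3D7) with his tag at 25 nM final met compounds first, then biotinylated RON2 peptide at 25 nM; detection used donor plus acceptor beads, 10 µg/mL apiece, read by AlphaScreen after 30 min at room temperature.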
Pf growth 48h: inhibits P. falciparum growth in the first generation, 48 h. P. falciparum luciferase growth in erythrocytes, 48 h. Potency, µM (highest dose often 28.7 µM), without a hit: at the top dose activity change, negative = inhibition, actives largely listed as inhibitors. hit rate 5.9% among 310,000. AID 504832
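Read-out is firefly luciferase luminescence from an integrated reporter in P. falciparum, so falling signal marks reduced parasite growth. Infected erythrocytes were at 2% hematocrit and 0.1% parasitemia (final) in Albumax-supplemented RPMI 1640.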
HCV inhibitor: blocks hepatitis C virus | Huh7.5.1 HCVcc-Cre infection, luciferase reporter, 44 h | Potency, µM (doses to about 41.8 µM), for inactives: top-dose activity change, negative = inhibition, usual class: inhibitors | hit rate 3.4% among 340,000 | AID 651820
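Infectious HCV cell culture screen: compound-treated cells (1,000/well, pre-plated 4 h) are infected with HCVcc-Cre at roughly 0.5 moi and grown 44 h. Infection is quantified by luciferase signal after 15 min substrate incubation at room temperature.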
Active calls of the source: *; ? = inconclusive; · = not tested or not shown; ! = not active in a repeat; [ ] = another dose, or the depositor's remark. The call rests on the fitted dose curve; in most records, active means well fitted curve in the direction sought with a large enough effect; inconclusive means small, poorly fitted or top-dose-only effect, or another doubt; inactive means no such curve, though single readings can be large; an effect the other way counts as inactive or inconclusive. Unless noted, on the % scale 0 is the no-effect control and ±100 the full control effect; potency means the concentration at half of the fitted maximal effect.

SMILES	Pf growth 96h	AMA1-RON2 inh	Pf growth 48h	HCV inhibitor
O=C(Nc1cc(Sc2ccccn2)cc([N+](=O)[O-])c1)c1ccc(Cl)cc1	?	-20.9%	?	10µM*
Cc1ccc2nc(-c3cccc(Br)c3)cc(C(=O)NC3CC3)c2c1	?	5.9%	4.65µM*	1.2%
CC1CCN(CC(=O)Nc2cccc(C(=O)Nc3cccc(C(F)(F)F)c3)c2)CC1	0.928µM*	8.9%	1.31µM*	22.4µM*
CCOc1ccc(C(c2nnnn2C(C)(C)C)N2CCN(C(=O)c3ccco3)CC2)cc1 (centres undefined)	-19.6%	-9.9%	?	6.5%
CCN(CC)CCn1c(=N)n(CC(O)c2ccco2)c2ccccc21 (centres undefined)	?	0.0%	?	-23.2%
CCC(=O)N1CCc2cc(S(=O)(=O)NCCC(=O)Nc3ccccc3C)ccc21	11.7µM*	10.1%	?	7.1%
CCC(CC)NCC(O)COc1ccc(Br)cc1 (centres undefined)	7.38µM*	-13.0%	3.7µM*	?
CCCN1CCc2c(sc3nc(SC)n(-c4ccccc4)c(=O)c23)C1	0.738µM*	-1.9%	0.928µM*	?
Cc1c(C(=O)NCc2ccco2)oc2ccccc12	-29.3%	-17.4%	20.5%	9.3%
Cc1nc(N)c(CC(Br)CBr)c(Cl)n1 (centres undefined)	?	2.6%	0.0738µM*	-12.2%
C[C@H]1C=C(C(=O)N2CCN(Cc3ccc4c(c3)OCO4)CC2)O[C@@H](OCc2ccc(CO)cc2)C1	?	21.4%	?	35.1%[8.37 µM]
Cc1c(C(=O)O)oc2ccc(S(=O)(=O)NCc3ccc4c(c3)OCO4)cc12	5.86µM*	5.4%	0.3%	19.2%
Cc1cc(C)c2oc(=O)cc(CN3CCCCC3)c2c1	?	14.8%	?	12.0%
CCOCN(C(=O)Cn1c(COC)nc2ccccc21)c1c(C)cccc1CC	?	-4.5%	?	12.1%
CCOC(=O)[C@]12CCCC=C1N(Cc1cccc3ccccc13)C(=O)[C@H](CC(=O)N1CCOCC1)C2	·	-9.7%	·	·
N=c1n(CCO)c2ccccc2n1Cc1ccc(Cl)cc1	-13.5%	2.5%	·	-19.2%
C[C@H]1[C@H](NC(=O)/C(=N/OC(C)(C)C(=O)O)c2csc(N)n2)C(=O)N1S(=O)(=O)O (stereo in doubt)	-6.9%[12.8 µM]	·	-11.3%[12.8 µM]	·
CCOC(=O)c1ccccc1NC(=O)COC(=O)c1cc([N+](=O)[O-])ccc1N1CCOCC1	?	?	?	2.24µM*
CCCCCc1c(C)nc(N2CCOCC2)[nH]c1=O	8.28µM*	-29.5%	-19.9%	14.0%
CCOC(=O)N1CCN(C(=O)C2CCCN(Cc3nc(-c4ccc(Cl)cc4)oc3C)C2)CC1 (centres undefined)	10.4µM*	11.2%	·	1.41µM*
O=C(C1=C[C@H](c2ccc(Br)cc2)C[C@H](OCc2ccc(CO)cc2)O1)N1CCN(Cc2ccc3c(c2)OCO3)CC1	7.38µM*	-19.0%	?	?
CC(C)NCC(O)COc1ccc(CCOCC2CC2)cc1 (centres undefined)	3.38µM*!	-3.2%	13.5µM*!	0.5%[8.37 µM]
CCCn1c(N)c(Sc2ccccc2[N+](=O)[O-])c(=O)n(CCC)c1=O	?	1.3%	?	-11.9%
N=C1c2ccccc2CN1NC(=O)CC12CC3CC(CC(C3)C1)C2	1.85µM*	10.1%	?	-14.7%
OC1(c2ccc(Cl)cc2)CCN(Cc2cn[nH]c2-c2ccc(F)cc2)CC1	?	-1.7%	13.1µM*	8.91µM*
SMILES	Pf growth 96h	AMA1-RON2 inh	Pf growth 48h	HCV inhibitor
Cc1cccc(C)c1NC(=O)C(c1ccnc2ccccc12)N1CCN(CCN(C)C)CC1 (centres undefined)	·	5.1%	·	·
Clc1cncc(Cl)c1N/N=C/c1ccncc1	1.17µM*	14.5%	?	?
CC(NC(=O)c1ccc(OC2CCN(Cc3ccccn3)CC2)cc1)c1nccs1 (centres undefined)	13.1µM*	67.8%	-11.9%	-4.5%
CC(C)C[C@H]1CN=C(Nc2ccccc2)N1CCC1CCCCC1	9.28µM*	12.4%	-48.8%	-20.9%
Oc1ccc(Br)cc1-c1cc(-c2ccco2)[nH]n1	·	30.6%	11.7µM*	?
CCCc1nc2cc3c(cc2[nH]1)n(C)c(=O)n3C	-23.4%	-2.3%	-11.6%	?
CCOc1ccc(CCNS(=O)(=O)c2ccc3c(c2)oc(=O)n3C)cc1OCC	13.1µM*	-6.3%	-3.4%	11.3%
CC(C)NC(=O)CN(C(=O)CCC(=O)Nc1nccs1)c1ccc2c(c1)OCO2	13.1µM*	7.2%	19.7%	-9.7%
CCCn1c(C2CCCN2c2nc(-c3cccc(Br)c3)cs2)nc2ccccc21 (centres undefined)	1.85µM*	11.4%	?	?
CN=C1SC(CC(=O)Nc2ccccc2F)C(=O)N1/N=C/c1ccc(O)c(OC)c1 (centres undefined)	-23.2%[5.75 µM]	-2.2%	-18.4%	?
